Measurements: PubChem BioAssay (EPA / NIEHS)
Calls of active or inactive are those of the source. The calls were made as follows: active = hit-call score of the fitted dose curve at least 0.9, where 1 is the maximum; inactive = score below 0.9.

Columns and labels:
[1] = read-out: Interleukin 17F (IL17F), IL17F (gene 112744); assay: BSK_BT_xIL17F: BioMAP Diversity Plus: BT Assay for Interleukin 17F (IL17F) Biomarker Activity (AID 2284243); conditions: primary human B cells with PBMC
In short: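 Measures secreted IL-17F from a human B cell plus PBMC co-culture at 24 h post-dose by Luminex xMAP, with DMSO defining baseline activity.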

[2] = read-out: Actin alpha 1 (ACTA1), ACTA1 (gene 58); assay: BSK_MyoF_ACTA1: BioMAP Diversity Plus: MyoF Assay for Actin alpha 1 (ACTA1) Biomarker Activity (AID 2284244); conditions: primary human lung fibroblasts
In short: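 Human lung fibroblast (MyoF system) cultures dosed with test chemical; alpha-SMA measured by ELISA 24 h after dosing, normalized to DMSO control. Cytotoxicity tracked in parallel cultures by SRB total-protein staining.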

[3] = read-out: Interleukin 2 (IL2), IL2 (gene 3558); assay: BSK_BT_xIL2: BioMAP Diversity Plus: BT Assay for Interleukin 2 (IL2) Biomarker Activity (AID 2284245); conditions: primary human B cells with PBMC
In short: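 Human B cell plus PBMC co-culture, 24 h after chemical dosing; secreted IL-2 quantified by Luminex xMAP multiplex, fitted for signal gain against DMSO baseline.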

[4] = read-out: Basic fibroblast growth factor (bFGF), FGF2 (gene 2247); assay: BSK_MyoF_bFGF: BioMAP Diversity Plus: MyoF Assay for Basic fibroblast growth factor (bFGF) Biomarker Activity (AID 2284246); conditions: primary human lung fibroblasts
In short: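 Human lung fibroblast cultures were dosed and measured 24 h later in 96-well format. bFGF biomarker levels quantified by ELISA, with activity fitted in the positive direction against DMSO.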

[5] = read-out: Collagen IV, COL4A1 (gene 1282); assay: BSK_MyoF_CollagenIV: BioMAP Diversity Plus: MyoF Assay for Collagen IV Biomarker Activity (AID 2284247); conditions: primary human lung fibroblasts
In short: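 Primary human lung fibroblasts (MyoF system) dosed 24 h; Collagen IV measured by ELISA. Activity fitted in positive direction against DMSO; cytotoxicity tracked by SRB total-protein staining in parallel cultures.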

Structure (SMILES)	outcome [1]	outcome [2]	outcome [3]	outcome [4]	outcome [5]	AC50 [2]	AC50 [3]	AC50 [1]	AC50 [4]	AC50 [5]
CCN(CC)C(=O)N(CC)CC	inactive	inactive	inactive	inactive	inactive	–	–	–	–	–
Clc1cc(Cl)c(-c2c(Cl)c(Cl)cc(Cl)c2Cl)cc1Cl	inactive	–	–	inactive	inactive	4.98 µM (active)	4.55 µM (active)	–	–	–
Cc1cc(CCC(=O)OCCOCCOCCOC(=O)CCc2cc(C)c(O)c(C(C)(C)C)c2)cc(C(C)(C)C)c1O	inactive	inactive	inactive	inactive	inactive	–	–	–	–	–
CCCCOC(=O)CCCCCCCC(=O)OCCCC	inactive	inactive	inactive	inactive	inactive	–	–	–	–	–
CCC(C)c1cc([N+](=O)[O-])cc([N+](=O)[O-])c1OC(=O)OC(C)C (stereo not given)	–	–	–	–	–	8.46 µM (active)	20 µM (active)	33.7 µM (active)	27.7 µM (active)	20 µM (active)
CC(C)(N=C=O)c1cccc(C(C)(C)N=C=O)c1	inactive	inactive	inactive	inactive	inactive	–	–	–	–	–
C[C@@H]1CCN(C(=O)[C@H](CCCN=C(N)N)NS(=O)(=O)c2cccc3c2NC[C@H](C)C3)[C@@H](C(=O)O)C1	inactive	inactive	inactive	inactive	inactive	–	–	–	–	–
CC1(C)C2=CCCC(C)(C)[C@]23CC[C@H]1C3	inactive	–	inactive	inactive	inactive	30.9 µM (active)	–	–	–	–
CC(=O)Nc1ccc(C(=O)CCl)cc1	–	–	–	–	–	20 µM (active)	5.57 µM (active)	3.15 µM (active)	32.5 µM (active)	16.9 µM (active)
CS(=O)(=O)c1ccc(C2=C(c3ccccc3)C(=O)OC2)cc1	inactive	inactive	inactive	inactive	inactive	–	–	–	–	–
c1ccc(CCc2ccccc2)cc1	inactive	–	inactive	–	–	13.7 µM (active)	–	–	30.4 µM (active)	31.5 µM (active)
CC(=O)c1c(C)c([N+](=O)[O-])c(C(C)(C)C)c([N+](=O)[O-])c1C	–	inactive	inactive	inactive	inactive	–	–	20 µM (active)	–	–
CC(=O)C1(C)CC2=C(CCCC2(C)C)CC1C (stereo not given)	–	–	inactive	–	–	13.1 µM (active)	–	30.5 µM (active)	29.3 µM (active)	11.9 µM (active)
CN(c1nccc(=O)[nH]1)C1CCN(c2nc3ccccc3n2Cc2ccc(F)cc2)CC1	inactive	inactive	–	inactive	inactive	–	9.2 µM (active)	–	–	–
C=C(C)[C@H]1CC=C(C)C(=O)C1	inactive	inactive	inactive	inactive	inactive	–	–	–	–	–
CCCCCCCCCCCCCCCC(=O)OC/C=C(C)/C=C/C=C(C)/C=C/C1=C(C)CCCC1(C)C	inactive	inactive	inactive	inactive	inactive	–	–	–	–	–
COc1ccc(CCN2CCC(Nc3nc4ccccc4n3Cc3ccc(F)cc3)CC2)cc1	–	–	–	–	inactive	8.05 µM (active)	6.51 µM (active)	6.67 µM (active)	7.78 µM (active)	–
CN(C)C(=S)SC(=S)N(C)C	–	–	–	–	inactive	36.6 µM (active)	0.432 µM (active)	0.559 µM (active)	31.9 µM (active)	–
IC(I)I	inactive	inactive	inactive	inactive	inactive	–	–	–	–	–
COc1ccc(OC)c(N=Nc2c(O)ccc3ccccc23)c1	–	–	inactive	–	inactive	10.5 µM (active)	–	5.41 µM (active)	20 µM (active)	–
CN(C)C(=O)Nc1ccc(Oc2ccc(Cl)cc2)cc1	inactive	inactive	–	inactive	inactive	–	20 µM (active)	–	–	–
C=C(C)C(=O)OCCOCCOCCOCCOC(=O)C(=C)C	inactive	inactive	inactive	inactive	inactive	–	–	–	–	–
C1=CC2C3C=CC(C3)C2C1 (stereo not given)	inactive	inactive	inactive	inactive	inactive	–	–	–	–	–
